Screening results from PubChem BioAssay.
Most compounds without a hit are left out; they make up all but 0.45% or so of the library.
Mtb BioA inh: BioA (M. tuberculosis) enzyme inhibition; 360,000 tested, 0.096% active; AID 602481; inhibition, % at 9.99 µM; purified M. tuberculosis BioA enzyme, plate reader; in the data active = inhibition above about 40%; inconclusive = no clear call, values can overlap the other calls
FadD28 binding: blocks FadD28 binding to the bisubstrate probe | fluorescence polarization | inhibition, % at 12.5 µM | 360,000 tested, 0.22% active | AID 588549; in the data active = inhibition above about 8.5%, passing the limit was not always enough; inconclusive = no clear call, values can overlap the other calls
TcdB GH inh: TcdB glycohydrolase inhibition; P18177; TcdB glycohydrolase enzymatic assay, plate reader; inhibition, % at 9.99 µM; 350,000 tested, 0.24% active; AID 652162; in the data active = inhibition above about 10%
Y pestis TopoI: inhibitors of Yersinia pestis topoisomerase I; 360,000 tested, 0.064% active; AID 504884; Y. pestis Topo-I cleavage product accumulation, plate reader; activity, % at 10 µM; in the data active = activity above about 50%, passing the limit was not always enough; inconclusive = no clear call, values can overlap the other calls
* marks the source's active call; other numbers are inactive results; u = inconclusive; x = no result shown; ! = a repeat was not active.

SMILES | Mtb BioA inh | FadD28 binding | TcdB GH inh | Y pestis TopoI
C[C@H]1CN([C@@H](C)CO)C(=O)c2cc(/C=C/c3ccccc3)cnc2O[C@H]1CN(C)C(=O)c1ccc2c(c1)OCO2 | -1 | x | 1 | x
S=c1[nH]nc(-c2ccccn2)n1/N=C/c1ccc(Cl)cc1 | x | 1 | 15* | -2
COc1ccc2c3c([nH]c2c1)[C@H](CO)N(C(=O)c1cccnc1)CC31CN(C(=O)NC(C)C)C1 | x | x | -5 | x
C[C@H](CO)N1C[C@H](C)[C@H](CN(C)Cc2ccccc2)OCCCC[C@H](C)Oc2ccc(N(C)C)cc2C1=O | -1 | x | -30 | x
Cc1ccc(CNC(=O)c2ccc3c(=O)[nH]c4c(C(=O)NCC5CCCO5)sc(=S)n4c3c2)cc1 (configuration not stated) | 2 | 60* | 2 | 5
C[C@@H]1CN([C@@H](C)CO)C(=O)c2cc(-c3cccc(C#N)c3)cnc2O[C@@H]1CN(C)C(=O)C1CC1 | -1 | x | 0 | x
CCOc1cc(/C=N\n2nnnc2N)ccc1O | 1 | -3 | 23* | 0
O=C(C1CCOCC1)N1CC[C@@H]2[C@@H](CO)Nc3ccc(-c4ccc(F)cc4)cc3[C@@H]21 | 15 | x | 10* | x
COc1cc2ccccc2cc1C(=O)N/N=C/c1cccnc1 | 72* | -2 | -10 | 1
N=C(N)c1ccc(N=Nc2c(O)ccc3c2[nH]c2ccccc23)cc1 | x | 1 | 14* | -65
C[C@@H]1CN([C@@H](C)CO)C(=O)c2cc(NS(=O)(=O)c3ccc(Cl)cc3)ccc2O[C@@H](C)CCCCO[C@H]1CN(C)S(=O)(=O)c1ccccc1 | -3 | x | 1 | x
O=C(NCc1ccccc1)C1CCCN(S(=O)(=O)c2cccnc2)C1 (configuration not stated) | -2 | -1 | x | -6
CCC(=O)Nc1ccc2c(c1)OC[C@@H](C)N(C(=O)NC(C)C)C[C@@H](C)[C@H](OC)CN(C)C2=O | x | x | -2 | x
CN(C(=O)c1cc(COc2c(F)cccc2F)on1)C1CCOC1 (configuration not stated) | 0 | -1 | -1 | 6
Cn1nnc2cc(C(=O)Nc3ccccc3)ccc21 | 1 | -3 | 1 | -14
CCCNC(=O)N1CC2(CN(C(=O)CC)C2)c2c(n(C)c3cc(OC)ccc23)[C@@H]1CO | x | x | 1 | x
COc1cc(/C=C2/SC(=S)NC2=O)ccc1OS(=O)(=O)c1ccc(C)cc1 | x | -12 | x | -5
CCC(=O)N1[C@H](CO)[C@@H](c2ccc(-c3ccc(F)cc3)cc2)[C@@H]1CNC(C)=O | 4 | x | x | x
Nc1c(C(=O)NC2CC2)sc2nc3c(c(-c4ccco4)c12)CC/C3=C/c1ccco1 | x | 18* | x | -32
O=C(C1=C[C@H](c2ccccc2)C[C@H](OCc2ccc(CO)cc2)O1)N1CCCC1 | x | x | -8 | x
Cc1cc(/C=N/Nc2ccc([N+](=O)[O-])cn2)c(C)n1-c1ccccc1 | x | -6 | x | -22
O=C(Nc1ccccc1N1CCCCC1)c1cccc(OC(F)F)c1 | -1 | -1 | 0 | 57*
CC(C)Cc1nnc(NC(=O)CCC(=O)NCc2ccccc2Cl)s1 | x | -2 | 13* | 3
CCCCCC(=O)Nc1cc(S(=O)(=O)N2CCCCC2)ccc1N1CCCCC1 | -2 | 0 | 0 | 28
CCC(=O)N1CC[C@H]2[C@@H]1c1cc(-c3ccccc3)ccc1N(C)[C@H]2CO | 13 | x | 4 | x
SMILES | Mtb BioA inh | FadD28 binding | TcdB GH inh | Y pestis TopoI
C/C=C/c1cnc2c(c1)C(=O)N([C@H](C)CO)C[C@@H](C)[C@@H](CN(C)Cc1ccccc1)O2 | -1 | x | 0 | x
O=C(/C=C/c1ccccc1)C1C(=O)c2ccccc2C1=O | x | 0 | x | -6
O=C(Nc1ccc2c(c1)[C@@H]1C[C@@H](CC(=O)N3CCOCC3)O[C@H](CO)[C@@H]1O2)C1CCOCC1 | -1 | x | 0 | x
CCOc1ccccc1NC(=O)CCNS(=O)(=O)c1cccc2nonc12 | -2 | -2 | 14* | 3
C/C(=N/Nc1ccc(C(=O)O)cc1)c1ccc2c(c1)Nc1ccccc1S2 | x | 20* | 3 | -14
COc1cc(NCCCC(C)N)c2ncccc2c1 (configuration not stated) | -6 | 8.7* | x | -20
CC(=O)N1CCN(c2nnc(-c3ccc(C)cc3)c3ccccc23)CC1 | x | -4 | 1 | 22
O=C(Nc1ccc(Nc2ccccc2)cc1)c1ccccc1 | x | x | 1 | x
C=CCOc1ccc(C(c2c(C(=O)O)[nH]c3ccccc23)c2c(C(=O)O)[nH]c3ccccc23)cc1 | 3 | 40* | 0 | 10
CCOC(=O)c1cccc(NC(=O)CCNS(=O)(=O)c2cccc3nonc23)c1 | 1 | -4 | 16* | 1
COc1cc(/C=C2/C(=O)NN(c3ccc(Cl)c(Cl)c3)C2=O)cc([N+](=O)[O-])c1O | 0 | 28* | 1 | -14
CCNC(=O)C[C@H]1CC[C@H]2[C@H](COc3ccc(NC(C)=O)cc3C(=O)N2C)O1 | 0 | x | 11* | x
COc1ccccc1CNC(=O)CCCc1cn(C)c2ccccc12 | 0 | 1 | -5 | 7
CCOc1ccc(/C=N/n2nnnc2N)cc1O | 1 | -1 | 19* | 1
COc1ccc(NC(=O)CSc2ncnc3sc(C)cc23)cc1 | 0 | -1 | 0 | 18
COc1ccc(OCc2cc(C(=O)NCCCc3ccccc3)no2)c(Cl)c1 | -1 | -3 | 1 | 44
N#CC(C#N)=C(N)/C(C#N)=C/c1cc(O)c(O)c(O)c1 | 2 | 13* | -8 | -9
COc1cc2[nH]c(=S)n(Cc3cccs3)c(=O)c2cc1OC | 0 | 0 | 25* | -6
CCOc1cc(/C=N/NC(=O)c2cccnc2)ccc1O | 41* | 0 | 3 | 9
C[C@@H]1CCCCO[C@H](CN(C)S(=O)(=O)c2cn(C)cn2)[C@@H](C)CN([C@@H](C)CO)C(=O)c2cc(NS(=O)(=O)c3cn(C)cn3)ccc2O1 | -1 | x | -8 | x
CC1=NN(c2ccc([N+](=O)[O-])cc2)C(=O)C1 | 1 | 14* | 1 | -10
Oc1ccc(Br)cc1/C=N/n1c(C2CCCCC2)n[nH]c1=S | 2 | 16* | -2 | 2
C[C@H]1C=C(C(=O)NCc2nc3ccccc3[nH]2)O[C@@H](OCc2ccc(CO)cc2)C1 | 3 | 0 | 11*! | 6
CNC[C@@H]1Oc2ccc(NC(=O)CCN3CCOCC3)cc2CC(=O)N([C@H](C)CO)C[C@@H]1C | -1 | x | 0 | x
